Unmarked numbers belong to inactive results. How the calls were made is not given here.

What is called remaining activity is the signal under treatment as a percentage of the control signal.

This test concerns Aerobactin synthetase IucA (Klebsiella pneumoniae, hypervirulent). The test can be described thus: IucA enzyme inhibition, biochemical, LOPAC library, absorbance readout (AID 1346212).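 Further: 100% = no compound wells and 0% = no enzyme wells.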 Particulars: IucA enzyme assay, absorbance (OD) readout; hits give low values;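 tested at 8 µM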.
Consider `N[C@@H](Cc1c[nH]c2ccccc12)C(=O)O`, for which the remaining activity is 91.3%.

Take `Cc1cccc(C)c1NC(=O)C(C)N` (stereo not given): the remaining activity was 95.4%.

As to `O=C(O)CNC(=O)C(CS)Cc1ccccc1` (stereo not given), the remaining activity is 119%.

As for `Oc1ccc(-c2nc(-c3ccc(F)cc3)c(-c3ccncc3)[nH]2)cc1`, the remaining activity is 119%.

With `O=C1NC(=O)c2cc(Nc3ccccc3)c(Nc3ccccc3)cc21`, the remaining activity was 113%.

With `Nc1c(C(=O)Nc2nnc(-c3ccccc3)s2)sc2nc3c(cc12)CCCCC3`, the remaining activity is 109%.

As for `O=S(=O)(c1cccc2cnccc12)N1CCNCC1`, the remaining activity is 121%.

On to `O=[N+]([O-])c1ccc(CSc2ncnc3c2ncn3[C@@H]2O[C@H](CO)[C@@H](O)[C@H]2O)cc1`, for which the remaining activity was 126%.

In the case of `Cn1c(=O)c2[nH]c(-c3ccc(S(=O)(=O)O)cc3)nc2n(C)c1=O`, the remaining activity was 117%.

Consider `CCCCCCN(CCCCCC)C(=O)Cc1c(-c2ccc(F)cc2)[nH]c2ccccc12`, for which the remaining activity is 97.1%.

Take `Nc1ncnc2c1nc(Br)n2C1OC2COP(=O)(O)O[C@@H]2C1O` (stereo not given in full): the remaining activity was 113%.

Take `CC(C)NC[C@H](O)COc1cccc2[nH]ccc12`: the remaining activity was 116%.

For `O=c1c2ccccc2[nH]c(=S)n1CCN1CCC(=C(c2ccc(F)cc2)c2ccc(F)cc2)CC1`, the remaining activity was 119%.

For the compound `Brc1c(Br)c(Br)c2[nH]cnc2c1Br`, the remaining activity is 110%.

On to `C[C@H](Cc1ccc(O)c(O)c1)[C@@H](C)Cc1ccc(O)c(O)c1`, for which the remaining activity is 117%.

On to `CN1Cc2sccc2C(c2ccc(O)c(O)c2)C1` (stereo not given), for which the remaining activity is 120%.

As for `Nc1nc2c(nc(Br)n2C2OC3COP(=O)(O)O[C@@H]3C2O)c(=O)[nH]1` (stereo not given in full), the remaining activity was 111%.

For `COc1ccc(Cl)cc1NC(=O)Nc1cc(C)nc2ccccc12`, the remaining activity was 95%.

Consider `COc1ccc([C@@H]2Sc3ccccc3N(CCN(C)C)C(=O)[C@@H]2OC(C)=O)cc1`, for which the remaining activity was 109%.

On to `O=C(c1ccc(OCCCc2cnc[nH]2)cc1)C1CC1`, for which the remaining activity was 100%.

Regarding `NC(=NCCC[C@H](N)C(=O)O)NO`, the remaining activity is 101%.

Regarding `N#C/C(=C\c1c[nH]c2ccccc12)C(=O)c1ccc(O)c(O)c1`, the remaining activity was 97.5%.

For `Cc1cccc(/C=C/c2ccccc2)n1`, the remaining activity is 81%.

With `N=C(N)SCCc1cccc(CCSC(=N)N)c1`, the remaining activity was 110%.

For `CN(C)CCCO[C@@H]1[C@H]2OC(C)(C)O[C@H]2O[C@@H]1[C@H](O)CO`, the remaining activity was 113%.

For the compound `NC(N)=NCCC[C@H](N)C(=O)O`, the remaining activity is 111%.

Regarding `Nc1nc(OCc2ccccc2)c2[nH]cnc2n1`, the remaining activity was 103%.

With `c1cnc(N2CCN(Cc3ccc4c(c3)OCO4)CC2)nc1`, the remaining activity is 102%.

In the case of `CC1(C)CCC2=C(O1)c1ccccc1C(=O)C2=O`, the remaining activity is 113%.

`CNC1(C)C2CCC(C2)C1(C)C` (stereo not given): the remaining activity is 96.4%.

On to `COc1ccccc1N1CCN(CCCNc2c(C)c(=O)n(C)c(=O)n2C)CC1`, for which the remaining activity is 96.4%.

Take `O=C(O)/C=C1\CCCc2ccccc2C1O` (stereo not given): the remaining activity is 119%.

In the case of `C[C@H]1O[C@@H](n2cc(F)c(=O)[nH]c2=O)[C@H](O)[C@@H]1O`, the remaining activity is 98.9%.

Regarding `O=C(CCNNC(=O)c1ccncc1)NCc1ccccc1`, the remaining activity is 115%.

For `COc1ccccc1N1CCN(CCCCN2C(=O)c3ccccc3C2=O)CC1`, the remaining activity is 113%.

For the compound `NC(=S)NCCCC(N)C(=O)O` (stereo not given), the remaining activity is 102%.

As for `O=c1[nH]c(=O)c2nc3ccccc3nc2[nH]1`, the remaining activity was 114%.

For `COc1cc(CC(=O)O)ccc1O`, the remaining activity was 83.1%.

For the compound `O=C1c2ccccc2-c2n[nH]c3cccc1c23`, the remaining activity is 88.6%.

On to `N#CC(C#N)=C(N)/C(C#N)=C/c1ccc(O)cc1`, for which the remaining activity is 117%.

The record behind these values is PubChem BioAssay.
